Measurements reported in PubChem BioAssay (EPA / NIEHS).
The source made the active and inactive calls. The calls were made as follows: active = hit-call score of the fitted dose curve at least 0.9, where 1 is the maximum; inactive = score below 0.9.

test: CCTE_Shafer_MEA_acute_burst_number: CCTE's Neural Acute Assay for Single-Electrode Bursts, Shafer Lab (AID 2284013)
Procedure: CCTE_Shafer_MEA_acute assay is conducted using Axion Biosystems 48 well microelectrode array (MEA) plates and Maestro recording system. Each well of the MEA plate contains a grid of 16 microelectrodes embedded in the culture surface. Electrically active cells, such as neurons, can be cultured over the electrodes, and electrical activity in these cells can be recorded extracellularly. The spontaneous firing of neurons is captured from each electrode on a microsecond timescale providing both temporally and spatially precise data. […] The CCTE_Shafer_MEA_acute assay uses primary cultures of rat cortical neurons. As these cultures mature over time, neural networks develop functional activity and form cohesive networks in which electrical activity can be highly coordinated. Baseline 40-minute recordings are made on days post-plating 13 or 15, followed by a secondary 40-minute recording after chemical exposure.CCTE_Shafer_MEA_acute_burst_number is a component of the CCTE_Shafer_MEA_acute assay. It measures the total number of single-electrode bursts (temporally-clustered groups of action potential firing) during a recording in a microelectrode array (MEA) using Axion Biosystems Maestro 768 channel amplifier with the AxIS adaptive spike detector. The recordings before and after chemical treatment are used to calculate a percent change in the burst number in each well.Data from the assay component CCTE_Shafer_MEA_acute_burst_number was analyzed into 1 assay endpoint. This assay endpoint, CCTE_Shafer_MEA_acute_burst_number, was analyzed in the negative analysis fitting direction relative to DMSO as the negative control and baseline of activity. Using a type of functional reporter, gain or loss-of-signal activity can be used to understand electrical activity.
Spontaneous activity in the cortical cultures was recorded using an Axion Biosystems Maestro 768 channel amplifier and Axion Integrated Studios (AxIS) v1.8 (or later) software. The amplifier recorded from all channels simultaneously (gain = 1200 x; sampling rate = 12.5 kHz/channel): raw signals were filtered with a Butterworth band-pass filter (300-5000 Hz), which filters out slower local field potentials leaving only fast potentials, i.e., "spikes", arising from extracellular currents associated with action potentials (Pine 2006; Wheeler and Nam 2011). On-line spike detection of filtered signals was conducted with the AxIS adaptive spike detector, using a threshold of 8x the root mean squared (rms) noise on each channel. Any electrodes with rms noise levels greater than 5 uV were grounded (e.g., no data were recorded). Once grounded, an electrode was grounded for the duration of the experiment. All recordings were conducted at 37 C. Wells were deemed usable if on the day of the exposure >/= 10 electrodes were active (defined as >/= 5 spikes/min). On DIV 13 or 15, a minimum of three wells from one cortical culture preparation were treated with each compound (0.03-40 uM). Prior to recording baseline activity, each mwMEA plate was placed in the Maestro at 37 C and allowed to sit for 20 min while firing rates stabilized. Baseline activity (40 min) was recorded before the addition of each compound. An additional 40 min of spontaneous activity was recorded in the presence of each compound. Changes in network parameters relative to baseline were assessed following compound treatment.

outcome, inactive:
CCCCC(CC)COC(=O)c1ccccc1O (stereo unspecified)
O=C1CCCN1CCO
CO[Si](OC)(OC)c1ccccc1
CCCCC(CC)COCC1CO1 (stereo unspecified)
C=C[Si](OC(C)=O)(OC(C)=O)OC(C)=O
O=C(c1ccc(O)cc1)c1ccc(O)cc1O
CCO[Si](C)(OCC)OCC
Nc1ccc(N)c(Cl)c1
CN1C(=O)N(C)C(O)C1O (stereo unspecified)
CCOC(=O)c1ccccc1C(=C1C=C(Br)C(=O)C(Br)=C1)c1cc(Br)c(O)c(Br)c1

AC50, active:
Nc1ncn([C@@H]2O[C@H](CO)[C@@H](O)[C@H]2O)c(=O)n1 14.2 nM
